Bioassay records from PubChem BioAssay.
HP1b binding inh = HP1-beta chromodomain-methylated histone interaction inhibition. AlphaScreen HP1-beta / biotin-H3K9me3 peptide binding. AID 540317. P83916. 390,000 tested, 0.56% active. Potency, µM (series often up to 114 µM), inactives show at the highest dose activity change, negative = inhibition, most hits filed as inhibitors; further: nearly all actives have a fitted effect of over 70% in size
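AlphaScreen: HP1-beta (50 nM) preformed 30 min with biotin-H3(1-18)K9me3 peptide (50 nM) in PBS pH 7.4, 0.01% Tween-20. Compound added for 30 min at RT, then streptavidin donor/nickel chelate acceptor beads (10 ug/mL) for 30 min.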
Sfp PPTase inh = Sfp phosphopantetheinyl transferase inhibition | 310,000 tested, 3.5% active | AID 1490 | Biochemical Sfp PPTase activity, qHTS | Potency, µM, without a hit: largest response in the series, negative = inhibition, actives largely listed as inhibitors;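 further: the enzyme is Sfp with the accession as filed and its product quenches rhodamine fluorescence; 0% = enzyme reaction without inhibitor and -100% = no enzyme wells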
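Fluorescence-quenching assay with 15 nM Sfp, 5 uM rhodamine-CoA and 12.5 uM BHQ-2-labelled ybbR peptide in pH 7.6 Hepes/MgCl2 buffer. Enzyme was pre-incubated with compound for 15 min at room temperature. Rate was taken from the 30-min fluorescence change (525/598 nm).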
G9a block = inhibitors of human histone lysine methyltransferase G9a; Q96KQ7; G9a H3K9 monomethylation, AlphaScreen, 2 h; Potency, µM (series often up to 102 µM), without a hit: at the top dose activity, negative = inhibition, hits mostly inhibitors; 350,000 tested, 8.8% active; AID 504332; further: on the % scale 0 is the no-effect control and ±100 the full control effect; nearly all actives have a fitted effect of over 75% in size
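Using a bead-based AlphaScreen, monomethylated H3K9 product from 2 h room-temperature reactions (G9a 20 nM, peptide 500 nM, SAM 20 uM) was detected with 0.5 ug/mL rabbit anti-H3K9me1 antibody.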
BAZ2B block = inhibitors of human BAZ2B bromodomain; AlphaScreen BAZ2B-H3K14Ac peptide displacement; Potency, µM (titrated, usually from 114 µM), without a hit: at the top dose activity change, negative = inhibition, actives largely listed as inhibitors; 360,000 tested, 4.4% active; further: on the % scale 0 is the no-effect control and ±100 the full control effect; nearly all actives have a fitted effect of over 60% in size
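Complex of BAZ2B and biotin-H3K14Ac (50 nM apiece) forms over 30 min at RT, then faces library compounds up to 110 uM for another 30 min; AlphaScreen beads added, 20 min dark incubation, luminescence read.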
JMJD2A Tudor inh = inhibitors of human JMJD2A Tudor domain | O75164 | AlphaScreen JMJD2A-Tudor / H3K4me3 peptide binding | Potency, µM (highest dose often 114 µM), for inactives: at the highest dose activity change, negative = inhibition, actives largely listed as inhibitors | 390,000 tested, 4.4% active | AID 504339; further: on the % scale 0 is the no-effect control and ±100 the full control effect; nearly all actives have a fitted effect of over 50% in size
Target sequence (O75164 whole entry, looked up, the tested form may be a part): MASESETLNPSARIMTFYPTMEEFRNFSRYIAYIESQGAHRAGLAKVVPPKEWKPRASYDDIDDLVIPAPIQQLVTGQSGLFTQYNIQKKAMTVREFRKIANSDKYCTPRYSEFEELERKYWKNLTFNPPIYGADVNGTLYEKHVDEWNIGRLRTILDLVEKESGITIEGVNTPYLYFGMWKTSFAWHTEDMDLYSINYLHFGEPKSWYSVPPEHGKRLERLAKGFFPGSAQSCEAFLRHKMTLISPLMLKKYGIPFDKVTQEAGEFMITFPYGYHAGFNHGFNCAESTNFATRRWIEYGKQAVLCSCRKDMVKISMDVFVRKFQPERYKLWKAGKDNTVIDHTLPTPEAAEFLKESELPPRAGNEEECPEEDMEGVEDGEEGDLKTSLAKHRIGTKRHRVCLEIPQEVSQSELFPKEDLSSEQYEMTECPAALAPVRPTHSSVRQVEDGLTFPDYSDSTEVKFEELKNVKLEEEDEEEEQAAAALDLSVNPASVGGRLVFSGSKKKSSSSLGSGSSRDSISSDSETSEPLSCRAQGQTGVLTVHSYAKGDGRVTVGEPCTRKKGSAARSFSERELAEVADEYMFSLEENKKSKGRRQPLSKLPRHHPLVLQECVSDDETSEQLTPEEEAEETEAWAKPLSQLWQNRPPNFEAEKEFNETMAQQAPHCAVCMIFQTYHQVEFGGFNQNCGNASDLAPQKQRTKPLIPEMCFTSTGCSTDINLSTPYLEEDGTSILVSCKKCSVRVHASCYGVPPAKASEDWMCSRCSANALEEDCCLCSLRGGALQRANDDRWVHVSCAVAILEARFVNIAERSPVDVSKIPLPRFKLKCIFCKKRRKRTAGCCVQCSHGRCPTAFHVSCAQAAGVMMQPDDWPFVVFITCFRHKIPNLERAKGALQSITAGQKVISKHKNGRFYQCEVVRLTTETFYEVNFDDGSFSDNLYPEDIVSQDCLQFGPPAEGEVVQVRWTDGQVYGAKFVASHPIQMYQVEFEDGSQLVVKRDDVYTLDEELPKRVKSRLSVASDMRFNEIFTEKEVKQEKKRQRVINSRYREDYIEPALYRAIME
Active calls of the source: *; ? = inconclusive; / = no result shown; ! = not active in a repeat; [ ] = dose if it differs, or a comment. Hits are enriched below; roughly 12% of the tested compounds scored in any of these assays. The call rests on the fitted dose curve; in most records, active means well fitted curve in the direction sought with a large enough effect; inconclusive means small, poorly fitted or top-dose-only effect, or another doubt; inactive means no such curve, though single readings can be large; an effect the other way counts as inactive or inconclusive. Potency means the concentration at half of the fitted maximal effect.

SMILES	HP1b binding inh	Sfp PPTase inh	G9a block	BAZ2B block	JMJD2A Tudor inh
CCCC[C@@H](C)[C@@H](OC(=O)C[C@@H](CC(=O)O)C(=O)O)[C@H](C[C@@H](C)CCCCCC[C@@H](O)C[C@H](O)[C@H](C)N)OC(=O)C[C@@H](CC(=O)O)C(=O)O	/	14%	/	/	/
O=C(CNC(=O)c1cccs1)NCC(=O)OCC(=O)c1ccc([N+](=O)[O-])cc1	-2%	?	45µM*	/	-4%
CCOC(=O)C1CCN(/C=C2/C(=O)NC(=O)N(c3ccc(OCC)cc3)C2=O)CC1	41%	-15%	?	-3%	-17%
CCC(=O)Oc1ccc2c(c1)CCC1C2CC[C@]2(C)C(OC(=O)CC)CCC12 (stereo partly drawn)	/	-9%	?	/	/
C[C@@H]1Cc2c(Cl)cc(C(=O)N[C@@H](Cc3ccccc3)C(=O)O)c(O)c2C(=O)O1	/	2%	3%[59 µM]	/	/
CC(=O)OC[C@]12C[C@H](OC(=O)CC(C)C)C(C)=C[C@H]1O[C@H]1[C@H](O)[C@@H](OC(C)=O)[C@@]2(C)[C@]12CO2	/	10%	/	/	/
Nc1cccc(N=Cc2c(O)n(Cc3ccc(F)cc3)c(=O)[nH]c2=O)c1	7%	1%	13µM*	1%	-17%
O=c1[nH]c(=S)n(-c2ccccc2)c(O)c1/C=N/N1CCCCC1c1cccnc1 (stereo not drawn)	40%	50µM*	8.9µM*	?	-11%
COc1ccc(/C=N/NC(=O)c2cccc([N+](=O)[O-])c2)cc1OC	43%	7%	/	-15%	-7%
CCCC1(CCC)C(=O)NC(=NCc2ccccc2)NC1=O	1%	-7%	45µM*	3%	-10%
CCCOC(=O)c1cc2c(cn1)[nH]c1ccccc12	/	?	14%[59 µM]	/	/
CCOP(=S)(OCC)Oc1cc(C)oc(=O)c1Cl	-9%	8.9µM*	8.9µM*	56µM*	20µM*
COc1ccc(NC(=S)NC(NC(=O)CF)C(Cl)(Cl)Cl)c([N+](=O)[O-])c1 (stereo not drawn)	15%	-6%	10µM*	?	3%
CCOc1ccc(N)cc1	15%	/	/	/	-27%
COC(=O)[C@]12C(=O)C(C)=C(O)[C@@]1(C)C(C)=CC1[C@@]34CC[C@@H](OC(C)=O)C(C)(C)C3C(C[C@]12C)OC4=O (stereo partly drawn)	51%	11%	13%[12.7 µM]	-18%	8%
COc1ccccc1/C=C1\C(=O)NC(=S)N(c2ccccc2)C1=O	26%	45µM*	28µM*	-24%	28µM*
O=C1NC(=O)N(Cc2ccc(F)cc2)C(=O)/C1=C\c1ccc(N2CCCC2)cc1	-18%	?	45µM*	?	?
COc1cc2c(cc1OC)[C@@H]1C(=O)c3ccc4oc(C(C)C)cc4c3OC1CO2 (stereo partly drawn)	/	-40%	?	/	/
NC1C=CC=C(C(=O)O)C1 (stereo not drawn)	31%	-20%	3.2µM*	/	-21%
CC(C)c1c(CN(C)[C@@H](C)Cc2ccccc2)n(C)n(-c2ccccc2)c1=O	/	-4%	4%[5.15 µM]	/	/
N#CCCn1cc(C=C2C(=O)NC(=O)NC2=O)c(-c2ccccc2)n1	59%	-24%	?	4%	2%
C[C@](N)(CCP(=O)(O)O)C(=O)O	-15%	-20%	14µM*!	?	4µM*
CC(C)C[C@H]1CNC(=S)N1CC1CCN(CC2CCC(C(C)(C)C)CC2)CC1 (stereo partly drawn)	47%	/	/	/	-31%
COc1cc2c(cc1O)C[C@H]1NCCc3cc4c(c-2c31)OCO4	-2%	-7%	?	22µM*	22µM*
O=C1NC(=O)N(c2cccc(Cl)c2)C(=O)/C1=C\c1ccc(Sc2nc3ccccc3[nH]2)o1	?	40µM*	3.2µM*	35µM*	35µM*
SMILES	HP1b binding inh	Sfp PPTase inh	G9a block	BAZ2B block	JMJD2A Tudor inh
COc1ccc(/C=C2/C(=O)NC(=S)N(C3CC3)C2=O)cc1CN1C(=O)c2ccccc2C1=O	?	25µM*	3.5µM*	50µM*	25µM*
Cc1ccc(C(=O)c2cn(CC(=O)Nc3ccc(C(C)C)cc3)c3nc(C)ccc3c2=O)cc1	-2%	/	-7%[59 µM]	4%[57.1 µM]	?
CCOc1cccc(OCCOCCN2CCCC2)c1	?	-6%	?	?	7.9µM*
O=c1c2ccccc2[nH]c(=S)n1-c1ccc2c(c1)OCO2	44%	20%	20%[59 µM]	-5%	-2%
CC(C)(C)c1ccc(-c2n[nH]c(=S)n2CCCN2CCOCC2)cc1	4%	3%	6.3µM*	-33%	10µM*
Cc1ccccc1NC1=NCC(C)S1 (stereo not drawn)	25%	18%	17%[59 µM]	4%	-11%
COc1cc(/C=C/c2nc3ccccc3c(=O)n2-c2ccc(Br)c(C)c2)ccc1O	1%	/	9%[59 µM]	9%	-3%
CCOC(=O)CC(SP(=S)(OC)OC)C(=O)OCC (stereo not drawn)	/	40µM*	?	/	/
Cc1nn(C)c(C)c1P(=S)(c1c(C)nn(C)c1C)N(C)C	-4%	-13%	14µM*	-30%	-11%
O=C(C(=O)N1CCc2ccccc2C1)c1cn(CC(=O)N2CCCCC2)c2ccccc12	38%	-12%	40µM*	-4%	-21%
COc1ccc(-n2cnc3cc(C(=O)N4CCC5(CC4)OCCO5)ccc32)cc1	33%	16%	-37%	-1%	-6%
CC(C)n1c(O)c(C2c3cc(Cl)ccc3Oc3[nH]c(=O)n(C(C)C)c(=O)c32)c(=O)[nH]c1=O (stereo not drawn)	9%	28µM*	4.5µM*	-24%	-16%
CCCC(Cn1cncn1)c1ccc(Cl)cc1Cl (stereo not drawn)	/	7%	/	/	/
COc1ccc(N2C(=O)NC(=O)/C(=C/c3ccc([N+](=O)[O-])s3)C2=O)cc1	?	25µM*	8.9µM*	40µM*	56µM*
CC(C)(C)c1ccc(C(=O)NCCN2CCOCC2)cc1	44%	/	/	/	-16%
O=c1[nH]c(=O)n(Cc2ccco2)c(O)c1/C=N/N1CCCCC1	2%	-23%	20µM*	-34%	-21%
COC(=O)C12CC3=CC(CC3=O)Cc3ccccc3[C@@H]1CNC2=O (stereo partly drawn)	/	25%	/	/	/
C[C@]12CC[C@@H]3c4ccc(O[C@@H]5O[C@H](C(=O)O)[C@@H](O)[C@H](O)[C@H]5O)cc4CC[C@H]3[C@@H]1C[C@@H](O)[C@@H]2O	25%	79µM*	?	-1%	-12%
CC(C)C[C@H](NC(=O)[C@H](Cc1ccccc1)NC(=O)CNC(=O)CNC(=O)[C@@H](N)Cc1ccc(O)cc1)C(=O)N[C@@H](CCCN=C(N)N)C(=O)N[C@@H](CCCCN)C(=O)N[C@@H](Cc1ccc(O)cc1)C(=O)N1CCC[C@H]1C(=O)N[C@@H](CCCCN)C(=O)O	/	19%	38%[59 µM]	/	/
Cc1ccccc1-c1cncnc1NCCc1cnc[nH]1	/	9%	/	/	/
CCCCCCCCCCCCOCCOCCOCCOCCOCCOCCOCCOCCOCCO	/	71µM*	-1%[12.7 µM]	/	/
O=c1[nH]c2ccccc2n1CCCN1CCC(n2c(=O)[nH]c3cc(Cl)ccc32)CC1	?	5%	21%[59 µM]	-27%	-18%
CN[C@@H]1C[C@@]2(C)O[C@@H]([C@@H]1OC)n1c3ccccc3c3c4c(c5c6ccccc6n2c5c31)C(=O)NC4	/	-20%	-5%[59 µM]	/	/
